Data published in PubChem BioAssay (NCATS).
Inconclusive results are not listed. A call without a number means that no potency is given here. Active and inactive are the calls of the source. Unless noted, calls follow the shape of the full dose curve.

How the values were obtained:
[1] = Cytotoxicity counterscreen for inhibitors of SARS-CoV-2 cell entry (AID 1645845); also: nearly all actives have a fitted effect of over 50% in size
Summary of the method: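 Expi293F/hACE2 cells seeded overnight; cpd pin-transferred in DMSO, 1 h preincubation, + media, 48 h 37 C 5% CO2; ATPLite 1step luminescence; normalized to cells and no cells.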

[2] = biological target: Glutathione peroxidase 1 (Homo sapiens) (UniProt P07203); test: Primary qHTS Assay for Inhibitors of Recombinant Selenoprotein Glutathione Peroxidase 1 (GPX1) (AID 1845191; active = well fitted curve in the direction sought with a large enough effect; an effect the other way counts as inactive or inconclusive; also: nearly all actives have a fitted effect of over 65% in size)
Summary of the method: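 Recombinant GPX1 (10 nM final) was preincubated with compound for 30 min at room temperature, then reacted with 1 mM GSH, 0.5 mM CHP, 0.5 mM NADPH and 100 nM glutathione reductase; NADPH fluorescence (340/450 nm) was read at 0 and 15 min.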

[3] = Primary qHTS to identify inhibitors of SARS-CoV-2 cell entry (AID 1645846); also: nearly all actives have a fitted effect of over 45% in size; also: potency is read from the fitted curve at half-maximal effect
Summary of the method: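 HEK293-ACE2 (Expi293F, stable hACE2), 1500 cells/well, o/n 37C; cpd 23 nL pin, 1 h; MLV-PP w/ SARS-CoV-2-S (Wuhan-Hu-1, Δ19 C-term); 48 h 37C; Bright-Glo luminescence; normalized vs S-PP and bald PP.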

[4] = biological target: Nuclear receptor subfamily 1 group I member 3 (Homo sapiens) (UniProt Q14994); test: Primary qHTS for antagonist of constitutive androstane receptor (CAR) against the NCATS DSHEA and TCM libraries (AID 1794836; active = well fitted curve in the direction sought with a large enough effect; an effect the other way counts as inactive or inconclusive)
Summary of the method: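 HepG2 cells stably carrying hCAR and a CYP2B6 luciferase reporter (2,500 cells/well) attached for 5 h, then received compounds with 48 uM CITCO for 24 h at 37C. ONE-Glo luminescence read antagonism; CellTiter-Fluor (405/540 nm) gave viability.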

[5] = activity change, negative = inhibition: at 57.1 µM (top of the series) unless noted
[6] = SARS-CoV-2 pseudovirus cell entry assay, luminescence, at 57.1 µM (top of the series)

Nuclear receptor subfamily 1 group I member 3 (Homo sapiens), sequence (Q14994 whole entry, looked up): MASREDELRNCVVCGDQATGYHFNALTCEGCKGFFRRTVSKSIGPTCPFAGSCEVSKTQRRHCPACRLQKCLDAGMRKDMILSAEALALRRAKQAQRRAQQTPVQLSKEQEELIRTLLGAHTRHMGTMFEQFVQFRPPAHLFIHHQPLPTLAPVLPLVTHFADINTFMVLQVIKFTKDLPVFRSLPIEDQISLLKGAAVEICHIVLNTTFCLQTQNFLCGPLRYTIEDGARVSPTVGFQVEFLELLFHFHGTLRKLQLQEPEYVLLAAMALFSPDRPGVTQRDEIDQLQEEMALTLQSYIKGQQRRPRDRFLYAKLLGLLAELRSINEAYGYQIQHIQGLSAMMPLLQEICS
Glutathione peroxidase 1 (Homo sapiens), sequence (P07203 whole entry, looked up): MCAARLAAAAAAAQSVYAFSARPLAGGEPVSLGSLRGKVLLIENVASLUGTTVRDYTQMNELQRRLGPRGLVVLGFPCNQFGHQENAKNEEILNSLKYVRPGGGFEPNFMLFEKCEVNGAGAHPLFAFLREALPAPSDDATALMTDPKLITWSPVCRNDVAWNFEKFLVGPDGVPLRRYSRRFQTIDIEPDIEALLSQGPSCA

Which Potency [1] does the source give for `COC(=O)C(c1ccccc1)C1CCCCN1` (stereo unspecified) here?
The Potency was “inactive”.

And the Potency [2]?
The Potency was “inactive”.

Which Potency [3, 5] does the source give for `O=c1[nH]c(=O)n([C@H]2C[C@H](O)[C@@H](CO)O2)cc1I` here?
The Potency was 15.8 µM (active).

With `O=C(O)c1cccnc1` as the molecule, how does the Potency [1] read?
The Potency was “inactive”.

What about the Potency [3, 5] of the same molecule?
Its Potency is “inactive”.

What about the activity change, negative = inhibition [3, 5] of the same molecule?
Its activity change, negative = inhibition is -20.2% [at 114 µM].

Which Potency [1] does the source give for `Cc1ccc(C(C)C)c(O)c1` here?
The Potency was “inactive”.

And the activity change, negative = inhibition [3, 5]?
The activity change, negative = inhibition was -6.21%.

What about the outcome [4] of the same molecule?
Its outcome is “inactive”.

With `CNC[C@H](O)c1cccc(O)c1` as the molecule, how does the Potency [1] read?
Its Potency is “inactive”.

What about the Potency [3, 5] of the same molecule?
The Potency was “inactive”.

What about the activity change, negative = inhibition [3, 5] of the same molecule?
The activity change, negative = inhibition was 1.11%.

For `CO[C@@H]1[C@@H](OC(N)=O)[C@@H](O)[C@H](Oc2ccc3c(O)c(NC(=O)c4ccc(O)c(CC=C(C)C)c4)c(=O)oc3c2C)OC1(C)C`, which Potency [1] is on record?
The Potency was “inactive”.

And the Potency [3, 5]?
Its Potency is “inactive”.

And the activity change, negative = inhibition [3, 5]?
Its activity change, negative = inhibition is 0.81%.

For `CC(C)(C)c1ccc(O)cc1`, which activity change, negative = inhibition [3, 5] is on record?
Its activity change, negative = inhibition is -17.1%.

Which Potency [1] does the source give for `Clc1ccc2nsnc2c1NC1=NCCN1` here?
The Potency was “inactive”.

What about the Potency [3, 5] of the same molecule?
Its Potency is “inactive”.

And the activity change, negative = inhibition [3, 5]?
The activity change, negative = inhibition was -13.9%.

With `Nc1ccc(C(=O)O)cc1` as the molecule, how does the Potency [1] read?
The Potency was “inactive”.

And the Potency [3, 5]?
Its Potency is “inactive”.

And the outcome [4]?
The outcome was “inactive”.

Which Potency [3, 5] does the source give for `CC(=O)N1CCN(c2ccc(OC[C@H]3CO[C@](Cn4ccnc4)(c4ccc(Cl)cc4Cl)O3)cc2)CC1` here?
Its Potency is 15.8 µM (active).

With `Cc1cc2c(cc1CC(=O)c1sccc1S(=O)(=O)Nc1onc(C)c1Cl)OCO2` as the molecule, how does the Potency [1] read?
Its Potency is “inactive”.

What about the Potency [3, 5] of the same molecule?
The Potency was “inactive”.

What about the activity change, negative = inhibition [3, 5] of the same molecule?
The activity change, negative = inhibition was -56.4%.

For `C=CCc1ccc(O)c(OC)c1`, which Potency [1] is on record?
The Potency was “inactive”.

What about the Potency [3, 5] of the same molecule?
Its Potency is “inactive”.

And the outcome [4]?
The outcome was “inactive”.

With `Cc1ncc([N+](=O)[O-])n1CC(C)O` (stereo unspecified) as the molecule, how does the Potency [1] read?
The Potency was “inactive”.

What about the activity change, negative = inhibition [3, 6] of the same molecule?
The activity change, negative = inhibition was -6.83%.

And the activity change, negative = inhibition ([3]; SARS-CoV-2 pseudovirus cell entry assay, luminescence, at 114 µM (top of the series))?
The activity change, negative = inhibition was -38.4%.

For `CCC[C@@H]1C[C@@H](C(=O)N[C@@H]([C@H]2O[C@H](SC)[C@H](O)[C@@H](O)[C@H]2O)[C@@H](C)O)N(C)C1`, which Potency [3, 5] is on record?
Its Potency is “inactive”.

Which results are given for `Nc1ccc(S(N)(=O)=O)cc1`?
Potency [1]: inactive; Potency [3, 5]: inactive; activity change, negative = inhibition [3, 5]: -17.3%

Which Potency [3, 5] does the source give for `COC(=O)CCCCC(CCSS/C(CCO)=C(\C)N(C=O)Cc1cnc(C)nc1N)SC(C)=O` (stereo unspecified) here?
Its Potency is “inactive”.

Which results are given for `CC(=O)NCCCS(=O)(=O)O`?
activity change, negative = inhibition ([3]; SARS-CoV-2 pseudovirus cell entry assay, luminescence, at 27.1 µM (top of the series)): 1.79%; activity change, negative = inhibition [3, 6]: -6.89%

With `CCCCCCCCCCCCCCCC(=O)O` as the molecule, how does the outcome [4] read?
Its outcome is “inactive”.

Which outcome [4] does the source give for `CC(C)=CCC[C@@](C)(O)[C@H]1CC=C(C)CC1` here?
The outcome was “inactive”.
